Assay [1] in a line: Drug repurposing screens with cells derived from glioblastoma tumor samples (AID 1345199). For activity, negative = cell killing: % is set by controls: 0 for no effect and ±100 for the full control effect. Note: nearly all actives have a fitted effect of over 40% in size. Note: potency is the fitted concentration of half-maximal effect. Conditions: GBM patient neurospheres viability, ATP luminescence, 48 h. A digest of the protocol: (§1)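 Primary testing used CD133+ neurospheres from four GBM patients, seven concentrations, 48 h exposure and ATP-based viability; confirmation added three slower-growing patient lines.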
Another assay has as its system astro (control astrocytes). The assay is described as above. The following applies: viability, ATP luminescence, 48 h; series mostly up to 45.9 µM. A digest of the protocol:
as §1

The target in assay [2] is Nuclear receptor subfamily 1 group I member 2 (Rattus norvegicus) (UniProt Q9R1A7). Put plainly: qHTS assay for small molecule activators of the rat pregnane X receptor (rPXR) signaling pathway (AID 651751; call rule not given here; note: 0% is about no effect). Conditions: rPXR reporter cells, luciferase (One-Glo), 24 h.
Assay [3] is described as follows: qHTS assay for small molecule activators of the human pregnane X receptor (PXR) signaling pathway (AID 720659; call rule not given here; note: 0% is about no effect). Conditions: DPX-2 HepG2 CYP3A4-luciferase, 24 h; series mostly up to 92.3 µM.
Setting [4] is: at 45.9 µM (top of the series), tumour line B.
[5] abbreviates: at 45.9 µM (top of the series), tumour line D.
Setting [6] is: at 46 µM (top of the series), tumour line A.
The mark [7] stands for this setting: at 46.1 µM (top of the series), tumour line C.

Unmarked numbers belong to inactive results. Results filed as inconclusive are left out. Activity calls are given as the source filed them. Unless noted, calls come from the whole dose curve; as a rule, active = well fitted inhibition curve with a large enough effect; inconclusive = small, poorly fitted or top-dose-only effect; inactive = flat fitted curve, though single readings scatter. Where a SMILES comes first, the peptide text is derived from it. [ ]: non-standard residue; d: D form. pGlu = O=C1CC[C@@H](C(=O)O)N1

Nuclear receptor subfamily 1 group I member 2 (Rattus norvegicus), sequence (Q9R1A7 whole entry, looked up): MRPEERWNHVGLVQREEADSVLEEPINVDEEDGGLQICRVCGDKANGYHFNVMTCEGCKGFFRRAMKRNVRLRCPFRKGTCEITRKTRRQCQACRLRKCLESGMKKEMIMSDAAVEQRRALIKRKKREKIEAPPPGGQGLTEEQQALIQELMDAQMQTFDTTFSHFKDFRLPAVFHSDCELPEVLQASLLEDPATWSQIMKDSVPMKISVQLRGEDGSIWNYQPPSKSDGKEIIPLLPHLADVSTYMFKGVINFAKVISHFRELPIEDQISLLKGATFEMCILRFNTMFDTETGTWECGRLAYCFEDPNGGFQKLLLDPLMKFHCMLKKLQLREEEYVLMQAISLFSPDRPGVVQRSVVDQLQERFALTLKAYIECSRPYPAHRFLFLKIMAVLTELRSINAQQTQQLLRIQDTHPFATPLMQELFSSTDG

For `CC1(C)S[C@@H]2[C@H](NC(=O)C3(N)CCCCC3)C(=O)N2[C@H]1C(=O)O`, the activity, negative = cell killing in assay [1] (setting [4]) is -3.31%; in assay [1] (setting [5]), -4.88%; in assay [1] (setting [6]), -7.56%; in assay [1] (setting [7]) it was -20.1%. The Potency entry in the assay on astro was “inactive”.
Turning to `CCCCC(O)c1ccccc1` (stereo not given), the activity, negative = cell killing in assay [1] (setting [4]) was -4.84%; in assay [1] (setting [5]), -15%; in assay [1] (setting [6]) it was -44.5%; in assay [1] (setting [7]), 0.769%. The Potency entry in the assay with astro was “inactive”.
As for `NS(=O)(=O)c1cc2c(cc1Cl)NC(Cc1ccccc1)NS2(=O)=O` (stereo not given), the activity, negative = cell killing in assay [1] (setting [4]) is 4.57%; in assay [1] (setting [5]), 9.26%; in assay [1] (setting [6]), -28.7%; in assay [1] (setting [7]), 0.872%. In addition, the Potency result in the assay on astro was “inactive”.
Take `CC(C)(C)NCC(O)CSc1nc(-c2ccc(C(N)=O)s2)cs1` (stereo not given): the activity, negative = cell killing is -20.2% in assay [1] (setting [4]), -9.92% in assay [1] (setting [5]) and -12.2% in assay [1] (setting [7]). In assay [1] (tumour line A), the Potency is 17.8 µM (active). For the same molecule, in the assay on astro, the Potency result was “inactive”.
For the molecule `OCC1(CO)COC(C(Cl)(Cl)Cl)OC1`, the activity, negative = cell killing was -8.7% in assay [1] (setting [4]), -7.18% in assay [1] (setting [5]), -26.1% in assay [1] (setting [6]) and -4.39% in assay [1] (setting [7]). Moreover, the Potency entry with astro is “inactive”.
For `C[C@@H]1O[C@@H]1P(=O)(O)O`, the activity, negative = cell killing is -9.49% in assay [1] (setting [4]), -16.5% in assay [1] (setting [5]), -24.5% in assay [1] (setting [6]) and -7.45% in assay [1] (setting [7]). For the same molecule, the Potency result in the assay on astro is “inactive”.
As for `COC(=O)[C@H]1[C@H]2C[C@@H]3c4[nH]c5cc(OC)ccc5c4CCN3C[C@H]2C[C@H](OC)[C@@H]1OC`, the results for the activity, negative = cell killing in assay [1] (setting [4]), in assay [1] (setting [5]) and in assay [1] (setting [7]) were -8.25%, -1.56% and -6.43%, respectively. Besides, the Potency in assay [1] (tumour line A) is 11.2 µM (active). Besides, the Potency entry in the assay on astro was “inactive”.
Turning to `O=C(O)c1ccc(NC(=O)[C@H](Cc2ccc(O)cc2)NC(=O)c2ccccc2)cc1`, the activity, negative = cell killing in assay [1] (setting [4]) is -3.63%; in assay [1] (setting [5]), -4.5%; in assay [1] (setting [6]), -23.1%; in assay [1] (setting [7]), -6.93%. The Potency result in the assay on astro was “inactive”.
Regarding `O=C(OC[C@H]1O[C@@H](OC(=O)c2cc(O)c(O)c(OC(=O)c3cc(O)c(O)c(O)c3)c2)[C@H](OC(=O)c2cc(O)c(O)c(OC(=O)c3cc(O)c(O)c(O)c3)c2)[C@@H](OC(=O)c2cc(O)c(O)c(OC(=O)c3cc(O)c(O)c(O)c3)c2)[C@@H]1OC(=O)c1cc(O)c(O)c(OC(=O)c2cc(O)c(O)c(O)c2)c1)c1cc(O)c(O)c(OC(=O)c2cc(O)c(O)c(O)c2)c1`, the activity, negative = cell killing in assay [1] (setting [7]) is -14.4%. For the same molecule, the Potency in assay [1] (tumour line A) is 15.8 µM (active); in assay [1] (tumour line B), 22.4 µM (active); in assay [1] (tumour line D) it was 17.8 µM (active); with astro it was 2.82 µM (active).
As for `CC[C@H](C)[C@H](NC(=O)[C@H](Cc1ccccc1)NC(=O)[C@H](C)NC(=O)[C@H](CC(=O)O)NC(=O)[C@H](CCCCN)NC(=O)[C@H](CO)NC(=O)[C@@H]1CCCN1C(=O)[C@@H]1CCC(=O)N1)C(=O)NCC(=O)N[C@@H](CC(C)C)C(=O)N[C@@H](CCSC)C(N)=O` ([pGlu]PSKDAFIGLM-NH2), the activity, negative = cell killing in assay [1] (setting [4]) was -11.4%; in assay [1] (setting [5]), 13.8%; in assay [1] (setting [6]), -9.58%; in assay [1] (setting [7]), -14.3%. Besides, in the assay with astro, the Potency entry is “inactive”.
Consider `OCCCNc1ccccc1`, for which the activity, negative = cell killing in assay [1] (setting [4]) is 1.67%; in assay [1] (setting [5]), -0.692%; in assay [1] (setting [6]), -52.2%; in assay [1] (setting [7]) it was -9.32%. Further, in the assay with astro, the Potency result was “inactive”.
Regarding `CC(C)CCC[C@@H](C)[C@H]1CC[C@H]2[C@@H]3CC=C4C[C@@H](O)CC[C@]4(C)[C@H]3CC[C@]12C`, the activity, negative = cell killing in assay [1] (setting [4]) was -9.94%; in assay [1] (setting [5]), -4.88%; in assay [1] (setting [6]), -8.25%; in assay [1] (setting [7]), 1.16%. Further, in the assay on astro, the Potency entry was “inactive”. Also, the max response in assay [2] is -2.23%. The molecule was called inactive in assay [3].
As for `CC(=O)N[C@@H](C=O)[C@@H](O)[C@H](O)[C@H](O)CO`, the activity, negative = cell killing in assay [1] (setting [4]) is -6.52%; in assay [1] (setting [5]), -3.57%; in assay [1] (setting [7]), -2.77%. In the assay with astro, the Potency entry was “inactive”.
Take `CC[C@H]1OC(=O)[C@H](C)[C@@H](O[C@H]2C[C@@](C)(OC)[C@@H](O)[C@H](C)O2)C(C)[C@@H](O[C@@H]2O[C@H](C)C[C@H](N(C)C)[C@@H]2O)[C@](C)(OC)C[C@@H](C)C(=O)[C@H](C)[C@@H](O)[C@]1(C)O` (stereo not given in full): the values for the activity, negative = cell killing in assay [1] (setting [4]), in assay [1] (setting [5]) and in assay [1] (setting [7]) were -10.3%, -27.7% and 2.27%, respectively. Further, the Potency result in the assay on astro was “inactive”.
Consider `OCl`, for which the activity, negative = cell killing in assay [1] (setting [4]) is -3.7%; in assay [1] (setting [5]), -8.71%; in assay [1] (setting [6]), -24.4%; in assay [1] (setting [7]), -3.94%. In the assay with astro, the Potency entry is “inactive”. In addition, the max response in assay [2] is -4.49%. Further, the call in assay [3] was inactive.
As to `CC[C@H]1OC(=O)[C@H](C)[C@@H](O[C@H]2C[C@@](C)(OC)[C@@H](O)[C@H](C)O2)[C@H](C)[C@@H](O[C@@H]2O[C@H](C)C[C@H](N(C)C)[C@H]2O)[C@](C)(O)C[C@@H](C)CN(C)[C@H](C)[C@@H](O)[C@]1(C)O`, the activity, negative = cell killing in assay [1] (setting [4]) is -13.7%; in assay [1] (setting [5]), -25.4%; in assay [1] (setting [7]), -5.95%. In addition, the Potency in assay [1] (tumour line A) is 5.01 µM (active). Moreover, the Potency entry with astro was “inactive”. Further, the max response in assay [2] was -1.6%. Also, the call in assay [3] was inactive.
For the molecule `CC(O)[C@H]1CC[C@H]2[C@@H]3CC[C@@H]4C[C@@H](O)CC[C@]4(C)[C@H]3CC[C@]12C` (stereo not given in full), the activity, negative = cell killing is -13.1% in assay [1] (setting [4]), -23.2% in assay [1] (setting [5]) and 18.8% in assay [1] (setting [7]). Further, the Potency entry with astro was “inactive”.
Take `Cc1ccc(S(=O)(=O)O)cc1C`: the activity, negative = cell killing in assay [1] (setting [4]) is -6.15%; in assay [1] (setting [5]), 0.633%; in assay [1] (setting [6]), -2.37%; in assay [1] (setting [7]) it was -2.17%. Also, the Potency result with astro was “inactive”. In assay [2], the max response was 0.795%. The molecule was classed as inactive in assay [3].

For the origin of these results see PubChem BioAssay (NCATS).
